High-throughput results as filed in PubChem.
NPC1 prom act = activators of NPC1 promoter; Potency, µM (highest dose often 9.22 µM), hits mostly activators; AID 485313; Huh7 NPC1 promoter luciferase reporter, 24 h; actives 2.4% (n = 320,000); also: nearly all actives have a fitted effect of over 60% in size
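Compounds in DMSO were transferred onto Huh7 NPC1-luciferase reporter cells pre-incubated 2 h; after 24 h at 37 °C, Amplite reagent was dispensed and luminescence recorded 10 min later.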
ELG1 DNA repair = ELG1-dependent DNA repair inhibition. HEK293T ELG1-luciferase reporter, luminescence, 16 h; DNA damage induced by 5-fluorouridine. Potency, µM (doses to about 46.1 µM), hits mostly inhibitors. actives 2.3% (n = 330,000); also: nearly all actives have a fitted effect of over 55% in size
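Reporter activity after DNA damage by 5-fluorouridine is monitored. Compound-treated cells incubate 16 hr at 37 °C, then ONE-Glo is added for 30 min before luminescence reading.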
FLuc counter = counter-screen for miR-21 project: firefly luciferase inhibitors or activators | P08659 | purified FLuc, Km substrates, luminescence inhibition | Potency, µM (titrated, usually from 57.5 µM), most hits filed as inhibitors | actives 6.9% (n = 360,000); also: nearly all actives have a fitted effect of over 55% in size
Target sequence (P08659 whole entry, looked up): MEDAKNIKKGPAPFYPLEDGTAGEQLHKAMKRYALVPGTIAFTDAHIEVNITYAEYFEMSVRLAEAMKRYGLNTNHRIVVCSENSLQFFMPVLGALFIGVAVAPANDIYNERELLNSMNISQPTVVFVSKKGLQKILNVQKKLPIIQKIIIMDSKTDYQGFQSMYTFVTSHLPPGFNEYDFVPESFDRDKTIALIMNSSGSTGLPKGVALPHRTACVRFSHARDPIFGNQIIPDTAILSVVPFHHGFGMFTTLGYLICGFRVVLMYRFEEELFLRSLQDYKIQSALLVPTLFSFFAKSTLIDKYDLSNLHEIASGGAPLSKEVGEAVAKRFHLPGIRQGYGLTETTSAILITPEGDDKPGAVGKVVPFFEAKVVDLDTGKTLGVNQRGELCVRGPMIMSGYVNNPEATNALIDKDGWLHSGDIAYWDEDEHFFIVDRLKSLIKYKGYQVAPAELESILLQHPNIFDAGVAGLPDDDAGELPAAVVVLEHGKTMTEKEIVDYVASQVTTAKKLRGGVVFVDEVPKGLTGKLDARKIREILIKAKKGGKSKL
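Biochemical qHTS of compounds, final roughly 60 µM downward over six points, against 10 nM purified firefly luciferase using Km concentrations of substrates (10 uM D-luciferin, 10 uM ATP) in Tris acetate pH 7.5 buffer; luminescence output.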
SMN2 splice up = increases expression of the SMN2 splice variant. HEK293 SMN2-luciferase splicing reporter, luminescence, 30-36 h. AID 1458. actives 2.8% (n = 210,000). Potency, µM (series often up to 46.1 µM), hits mostly activators; also: nearly all actives have a fitted effect of over 55% in size
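HEK293 cells carry an SMN2 […]–luciferase reporter in which exon 7 inclusion puts luciferase in frame. Cells were plated 10-12 h before compound addition, then incubated 30-36 h at 37C. ONE-Glo luminescence was read; sodium butyrate at 4.5 mM final served as control.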
ELG1 genotox = inducers of genotoxicity in HEK293T ELG1-luciferase cells | HEK293T ELG1-luciferase reporter, luminescence, 16 h | Potency, µM (doses to about 46 µM), most hits filed as activators | actives 1.3% (n = 330,000) | AID 504466; also: nearly all actives have a fitted effect of over 60% in size
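Screening used a luciferase reporter fused to human ELG1 in HEK293T cells. Luminescence was read on a CCD plate imager after 16 hr exposure and 30 min ONE-Glo incubation.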
Rab9 prom act = activators of Rab9 promoter; Huh7 Rab9 promoter-luciferase reporter, luminescence, 24 h; Potency, µM (top dose mostly 9.22 µM), most hits filed as activators; actives 2.8% (n = 320,000); AID 485297; also: nearly all actives have a fitted effect of over 60% in size
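Measured in stably transfected Huh7 cells bearing a Rab9 promoter–luciferase construct: 24 h compound treatment at 37 °C, followed by luminescence detection.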
A number is an active result; i = inactive; ? = inconclusive; nt = no result shown; [ ] = remark or other dose. Rows were chosen to be rich in hits. Some 9.2% of all compounds tested hit in one or more screens of this group. Calls follow the shape of the dose curve; as a rule, active = well fitted curve in the direction sought with a large enough effect; inconclusive = small, poorly fitted or top-dose-only effect, or another doubt; inactive = no such curve, though single readings can be large; an effect the other way counts as inactive or inconclusive.

SMILES | NPC1 prom act | ELG1 DNA repair | FLuc counter | SMN2 splice up | ELG1 genotox | Rab9 prom act
CCOc1ccc(NC(=O)Nc2cc(C)ccc2F)cc1 | 3.2µM | ? | 2.4µM | 16µM | 5.6µM | 1.1µM
O=C(NCCCCCCNC(=O)ON=C1CCCCC1)ON=C1CCCCC1 | nt | nt | nt | i | nt | nt
Cc1ccc(NC(=O)C(=O)NCC2CCCO2)cc1C (stereo not given) | 2.82µM | ? | ? | 11.2µM | 8.2µM | 1.26µM
Cc1cccc(OCc2nc(CC(=O)Nc3ccc(Cl)cc3)cs2)c1 | nt | nt | i | nt | nt | nt
O=C(OCC(=O)N(CCc1ccccc1)Cc1ccccc1)c1cc(S(=O)(=O)N2CCOCC2)ccc1F | i | i | i | nt | i | i
CCC(=O)N(CC)c1nc(-c2ccc(OC)cc2)cs1 | 4.47µM | ? | 15.1µM | i | i | ?
COc1ccc(-n2nc(C(=O)NCC(=O)NCCCN3CCCCCC3)c3ccccc3c2=O)cc1Cl | i | i | i | i | i | i
CN1CCN(C(=O)/C=C/c2cn(-c3ccccc3)nc2-c2ccc3c(c2)OCCO3)CC1 | i | 10µM | i | i | i | i
COc1cccc(NC(=O)N2CCCC2C(=O)NCc2ccc(Cl)cc2)c1 (stereo not given) | i | i | i | nt | i | i
CC(=O)c1ccc(NC(=O)CC2Nc3cccc4cccc(c34)NC2=O)cc1 (stereo not given) | i | 21µM | i | i | i | i
O=C(Nc1ccccc1)N1CC[C@@]2(CCCN(C(=O)c3cc(C(F)(F)F)cc(C(F)(F)F)c3)C2)C1 | nt | nt | nt | i | nt | nt
O=C(Nc1ccc(Cl)c(S(=O)(=O)N2CCOCC2)c1)c1ccc(OCC2CCCO2)cc1 (stereo not given) | i | 2.9µM | i | i | i | i
CCOc1ccccc1NC(=O)C(NCCN(C)C)c1ccccc1 (stereo not given) | i | i | i | i | i | i
Cc1ccc(NC(=O)/C=C/c2ccc([N+](=O)[O-])s2)c(C)c1 | i | ? | i | i | ? | i
Cc1ccc(NC(=O)c2ccccc2OCC(=O)c2ccccc2)cc1 | i | i | 13µM | i | i | i
Cc1cccc(C)c1OCc1cc(C(=O)N2CCCCCCC2)no1 | i | ? | ? | nt | i | i
COc1ccc(C(=O)N2CCC(C(=O)Nc3ccc(OC)cc3OC)CC2)cc1 | nt | nt | i | i | nt | nt
Cc1c(C(=O)N(C)C)sc2nc(-c3ccccn3)[nH]c(=O)c12 | i | ? | ? | i | ? | ?
COc1ccc(/C=C/C(=O)Nc2cc(C)on2)cc1 | 2.8µM | ? | ? | 10µM | i | 1.6µM
COc1ccc(C(=O)N2CC3(CC(c4cccc(NC(=O)COc5ccc(Cl)cc5)c4)=NO3)C[C@@H]2C(N)=O)cc1 (stereo not given in full) | i | ? | 10.7µM | nt | i | i
Oc1ccccc1/C=N/NC(=S)NC1CC2CC1C1C=CCC21 (stereo not given) | i | ? | 5.36µM | nt | ? | ?
Cc1cccc2[nH]c3c(N4CC=C(c5ccc(F)cc5)CC4)ncnc3c12 | i | 12µM | i | nt | i | i
Cc1ccc(NC(=O)CN2C(=O)c3cccnc3Oc3ccc(Cl)cc32)cc1 | nt | nt | i | nt | nt | nt
Cc1ccc(Cl)cc1-c1ccc(C=Nc2ccc(N3CCOCC3)cc2)o1 | i | ? | i | i | i | i
COc1ccc(Cl)cc1Nc1nc(N)c2ccccc2n1 | ? | ? | 16.9µM | nt | i | i
SMILES | NPC1 prom act | ELG1 DNA repair | FLuc counter | SMN2 splice up | ELG1 genotox | Rab9 prom act
CCN(CC)c1ccc(CNc2ccc3c(c2)ncn3C(C)(C)C)cc1 | i | i | ? | nt | i | i
CCOC(=O)c1c(C)[nH]c(N=Nc2cccc(C)c2)c1C | 1.8µM | ? | 7.6µM | 7.9µM | 2.5µM | 2.8µM
Cn1c(CC(=O)Nc2ccccc2)nnc1SCC(=O)Nc1ccc(N2CCOCC2)cc1 | i | ? | 12µM | nt | ? | i
O=C(N/N=C/c1ccoc1)c1ccccc1O | i | i | 10.7µM | nt | ? | i
COc1cccc(CNc2ccc(N3CCCCC3)cc2)c1OC | ? | i | ? | i | i | i
COC(=O)c1ccc(CSc2nnc(N)s2)cc1 | ? | ? | ? | i | i | ?
O=C(Nc1ccc(Cl)c(S(=O)(=O)N2CCCCC2)c1)c1cccnc1 | i | ? | i | nt | i | i
Clc1ccc(Nc2nc(-c3cccnc3)cs2)cc1 | i | ? | 11µM | i | ? | i
COc1ccc(NC(=O)/C(C#N)=C/c2ncc([N+](=O)[O-])n2C)c(OC)c1 | i | i | i | nt | i | i
CC(C)(C)C(=O)/C=C(\N)c1ccccn1 | i | ? | i | i | i | i
CCC(=O)Nc1ccc2c(c1)ncn2-c1ccccc1 | ? | ? | 15.1µM | ? | ? | ?
COc1ccc(Cc2nn3c(Cn4nnc5ccccc54)nnc3s2)cc1 | i | ? | 11µM | i | i | i
C/C(=N\NC(=O)c1n[nH]c2c1CCC2)c1ccco1 | ? | ? | 2.69µM | nt | ? | 0.501µM
CCOC(=O)c1cc(-c2ccc(OC)cc2)n(CCC(=O)NC2CCC(C)CC2)c1C (stereo not given) | nt | nt | i | nt | nt | nt
COc1cccc(/C=C/C(=O)OCC(=O)c2cc(C)n(CC3CCCO3)c2C)c1OC (stereo not given) | i | ? | 13.5µM | nt | i | i
Cc1nnc(N/N=C/c2cccc(C(F)(F)F)c2)n1N | i | i | i | nt | i | i
COc1ccc(N(Cc2cccs2)C(=O)COc2ccc([N+](=O)[O-])cc2)cc1 | nt | nt | i | nt | nt | nt
Cc1ccc(C(=O)N2N=C(c3ccc(NS(C)(=O)=O)cc3)CC2c2cccs2)cc1 (stereo not given) | i | ? | i | nt | i | i
CC(=O)c1ccc(NC(=O)CCCN2C(=O)C(c3ccccc3)Oc3cccnc32)cc1 (stereo not given) | i | i | i | nt | i[9.26 µM] | i
O=C(NC1CCCCC1)c1ccc2c(c1)OCCO2 | 1.4µM | ? | 13µM | nt | 21µM | 3.2µM
COc1ccc(Nc2cc(C(=O)NCCCN3CCOCC3)c3ccccc3n2)cc1 | i | i | ? | nt | i | i
COc1ccccc1CN1CC(C(=O)NCc2c(F)ccc(C)c2F)CCC1=O (stereo not given) | ? | ? | 30µM | nt | ? | ?
Cc1nc2nncn2c(NCc2ccc(Cl)cc2)c1C | nt | nt | i | i | nt | nt
CC(=O)c1c(C)[nH]c(C(=O)N2c3ccccc3CC2C)c1C (stereo not given) | i | ? | i | i | i | i
Cc1cccc(C(=O)O/N=C2\CCSc3ccc(C)cc32)c1 | i | i | ? | i | i | i
Cc1ccc(C(=O)O/N=C(\N)c2ccc(Br)cc2)cc1C | i | ? | ? | i | 16µM | i
O=C(CNC(=O)C12CC3CC(CC(C3)C1)C2)OCc1ccc(F)cc1Cl | i | i | i | nt | i | i
Cc1ccc(-c2cc(C(=O)Nc3ccc(S(=O)(=O)Nc4cc(C)on4)cc3)c3ccccc3n2)c(C)c1 | i | i | i | i | i | i
